According to the supplement of paper PMC12350171:
Where a name gives a salt, the structure may show the parent alone. Unmarked numbers belong to inactive results.

Key:
Conditions in all cases: 20 µM
[1] = system: Salmonella enterica typhimurium; experiment: growth AUC normalised to DMSO control (fraction of control); higher = less growth inhibition, active = hit call of the paper
Method in brief: (§1)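 Pathogens passaged twice anaerobically were inoculated at a starting OD578 of 0.01 into pre-reduced mGAM plates with drug at 20 μM and 1% DMSO, sealed with breathable membranes. Haemophilus parainfluenzae medium was supplemented with hemin and NAD. OD578 was read hourly for 24 h, with three biological replicates. Growth-curve AUC was computed by the trapezoidal rule up to the exponential-to-stationary transition and normalised to DMSO controls on the same plate.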

Shigella flexneri = experiment: as above
Method in brief: as §1

Vibrio cholerae = experiment: as above
Method in brief: as §1

[2] = system: Yersinia pseudotuberculosis; experiment: as above
Method in brief: as §1

P. vulgatus RND KO = experiment: growth AUC normalised to DMSO control (median) (fraction of control); higher = less growth inhibition, active = hit call of the paper
Method in brief: (§2)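 After two overnight anaerobic passages, strains were inoculated at OD578 0.01 into mGAM in 96-well plates containing approved-drug library compounds at 20 μM and 1% DMSO. Growth was followed by reading OD578 hourly for 24 h within an anaerobic incubator. Area under the curve, taken by the trapezoidal rule up to the start of stationary phase, was normalised to same-plate vehicle wells, and the median of three biological replicates is listed.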

P. vulgatus WT = experiment: as above
Method in brief: as §2

[3] = system: S. enterica typhimurium WT; experiment: as above
Method in brief: as §2

[4] = system: S. enterica typhimurium tolC KO; experiment: as above
Method in brief: as §2
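Wherever growth AUC normalised to DMSO control (median) is given: active when median AUC fell below 0.1.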

Compound	growth AUC normalised to DMSO control [1]	growth AUC normalised to DMSO control (Shigella flexneri)	growth AUC normalised to DMSO control (Vibrio cholerae)	growth AUC normalised to DMSO control [2]	growth AUC normalised to DMSO control (P. vulgatus RND KO)	growth AUC normalised to DMSO control (P. vulgatus WT)	growth AUC normalised to DMSO control [3]	growth AUC normalised to DMSO control [4]
CNCCC=C1c2ccccc2C=Cc2ccccc21 [Norcyclobenzaprine]	0.983	0.935	0.888	0.996	0.943	0.926	0.994	0.968
CCCCc1cc2ccccc2c(OCCN(C)C)n1 [Dimethisoquin hydrochloride]	1	1.03	0.866 (active)	1.02	1	1.02	0.997	0.918
CN(C)CCCOc1nn(Cc2ccccc2)c2ccccc12 [Benzydamine hydrochloride]	1	0.958	0.892	0.991	0.993	1.01	0.988	0.959
COc1c(O[C@@H]2O[C@H](CO)[C@@H](O)[C@H](O)[C@H]2O)cc2c(c1OC)-c1ccc(SC)c(=O)cc1[C@@H](NC(C)=O)CC2 [Thiocolchicoside]	0.993	0.98	1	0.988	1.01	0.999	1	1
CCN(CC)CCNc1ccc(CO)c2sc3ccccc3c(=O)c12 [Hycanthone]	0.936	0.984	0.879	0.991	0.994	0.96	0.993	0.163
Cn1ccnc1S [Methimazole]	1.01	1.02	1.02	1.01	0.996	1.01	1	0.988
CCCCCCC[N+](CC)(CC)CCCCc1ccc(Cl)cc1 [Clofilium tosylate]	1	0.99	1.02	1.02	0.973	0.859	1.01	0.541
CC(=O)[C@H]1CC[C@H]2[C@@H]3C[C@H](C)C4=CC(=O)CC[C@]4(C)[C@H]3[C@@H](O)C[C@]12C [Medrysone]	0.994	0.962	0.974	0.991	0.997	1.02	1.01	0.976
Cc1cccc(C)c1OCC(C)N (configuration not stated) [Mexiletine hydrochloride]	1.01	1.05	1.05	1.01	1.03	1.05	1	0.999
COc1ccc2c(c1)C(=O)N(CCc1ccc(S(=O)(=O)NC(=O)NC3CCCCC3)cc1)C(=O)C2(C)C [Gliquidone]	1	1.02	0.995	1	0.994	1.01	1.01	1
C=C[C@H]1CN2CC[C@H]1C[C@@H]2[C@@H](O)c1ccnc2ccc(OC)cc12 [Quinidine hydrochloride monohydrate]	0.991	0.996	0.985	0.991	0.998	1.03	0.99	0.997
NC(=O)c1cnccn1 [Pyrazinamide]	0.99	0.92	0.993	0.99	0.992	0.993	0.999	0.999
O=C1c2ccccc2S(=O)(=O)N1CCCCN1CCN(c2ncccn2)CC1 [Ipsapirone]	0.991	0.99	0.957	0.998	1	1.01	0.989	1.01
CC1Cc2ccccc2N1NC(=O)c1ccc(Cl)c(S(N)(=O)=O)c1 (configuration not stated) [Indapamide]	1	0.985	1.01	0.992	0.999	1.02	1	0.988
